Experimental data reported in PubChem BioAssay (NCI).
This is part of a sample that, as a whole, favours compounds with a hit. Of some 79,000 tested, about 15% had one in any assay. Unmarked numbers belong to inactive results. Active and inactive are the calls of the source. Cut-off read from the data, not from the text of the source: active = growth inhibition above about 70%; inactive = the rest.

Legend:
[1] = NCI Yeast Anticancer Drug Screen. Data for the rad50 strain (AID 155);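 note: 0% = growth of vehicle-only cultures of the same strain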; details: S. cerevisiae rad50 strain growth inhibition; at 50.0 µM; hits give high values
Summary of the method: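 Compounds were tested on a yeast strain with an engineered DNA damage repair alteration; the reported value is growth inhibition normalised to vehicle treatment.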

[2] = NCI Yeast Anticancer Drug Screen. Data for the mec2-1 strain (AID 157); details: S. cerevisiae mec2-1 strain, at 50.0 µM, hits give high values
Summary of the method: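 Using mec2-1 yeast: add compound, measure growth, express inhibition versus vehicle-treated cultures.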

[3] = NCI Yeast Anticancer Drug Screen. Data for the sgs1 mgt1 strain (AID 161);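 note: 0% = growth of cultures given vehicle only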; details: S. cerevisiae sgs1 mgt1 strain, at 50.0 µM, hits give high values
Summary of the method: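 Compounds are added to genetically altered yeast, and growth is compared with cultures given vehicle alone to give percent inhibition.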

[4] = NCI Yeast Anticancer Drug Screen. Data for the cln2 rad14 strain (AID 165);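 note: 0% = growth equal to vehicle treated cultures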; details: S. cerevisiae cln2 rad14 strain, at 50.0 µM, hits give high values
Summary of the method: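 Yeast strain cln2 rad14, bearing defects in cell cycle control and DNA repair, serves as the test system; values reflect growth inhibition compared with vehicle.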

[5] = NCI Yeast Anticancer Drug Screen. Data for the bub3 strain (AID 167); details: S. cerevisiae bub3 mutant strain, at 50.0 µM, hits give high values
Summary of the method: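 Growth of a checkpoint-deficient yeast mutant is measured after compound exposure. Values represent inhibition relative to vehicle.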

[6] = NCI Yeast Anticancer Drug Screen. Data for the mlh1 rad18 strain (AID 175); details: S. cerevisiae mlh1 rad18 strain growth inhibition; at 50.0 µM; hits give high values
Summary of the method: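 Steps: expose repair-defective yeast to compound; measure growth; express inhibition against vehicle-treated controls.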

CCOC(=O)CC(=O)Nc1cccc2sc3ncccc3c(=O)c12
growth inhibition [1]: -35.4% | growth inhibition [2]: -52.6% | growth inhibition [3]: -4.25% | growth inhibition [4]: 15.4% | growth inhibition [5]: 0.7% | growth inhibition [6]: 0.2%

CC1=CC(/C=C(\C)CCCc2ccoc2)C2(OC(=O)C(C)=C2O)[C@H]2C1CC[C@@H]2C (some centres not stated)
growth inhibition [1]: 49.9% | growth inhibition [2]: 58.3% | growth inhibition [3]: 53.5% | growth inhibition [4]: 66% | growth inhibition [5]: 55.5% | growth inhibition [6]: 54.9%

CN(C)S(=O)(=O)c1ccc(Nc2ccc(O)c3c2C(=O)c2c([N+](=O)[O-])ccc(O)c2C3=O)cc1
growth inhibition [1]: 54.9% | growth inhibition [2]: 13.4% | growth inhibition [3]: -31.9% | growth inhibition [4]: -8.3% | growth inhibition [5]: -27.8% | growth inhibition [6]: 26.1%

Cc1cccc(C)c1NC(=O)C(=O)C(C#N)c1c(Cl)cccc1Cl (configuration not stated)
growth inhibition [1]: -38% | growth inhibition [2]: 5.2% | growth inhibition [3]: 16.4% | growth inhibition [4]: -25.2% | growth inhibition [5]: -4.85% | growth inhibition [6]: 10.7%

O=C(O)CNC(=O)NNc1ccccc1
growth inhibition [1]: -4.75% | growth inhibition [2]: -7.6% | growth inhibition [3]: -11% | growth inhibition [4]: 28.3% | growth inhibition [5]: -10.3% | growth inhibition [6]: -12.7%

Cc1cncc(C)c1P(=O)(O)O
growth inhibition [1]: -10.3% | growth inhibition [2]: -6.1% | growth inhibition [3]: -9.05% | growth inhibition [4]: -19.8% | growth inhibition [5]: 3.55% | growth inhibition [6]: 3.65%

Cc1cccc(N=C(Nc2cccc(C)n2)Nc2cccc(C)n2)n1
growth inhibition [1]: 31.3% | growth inhibition [2]: 15.8% | growth inhibition [3]: 35.6% | growth inhibition [4]: 36.9% | growth inhibition [5]: 25.9% | growth inhibition [6]: 31.1%

COC/N=C(\NC#N)NCOC
growth inhibition [1]: 20.5% | growth inhibition [2]: -1% | growth inhibition [3]: 9.5% | growth inhibition [4]: 14% | growth inhibition [5]: -11.7% | growth inhibition [6]: 23.2%

CCc1cccc(C(=O)NCCN(C)C)c1[N+](=O)[O-]
growth inhibition [1]: -10.4% | growth inhibition [2]: -17.9% | growth inhibition [3]: -12.2% | growth inhibition [4]: 22% | growth inhibition [5]: -11.9% | growth inhibition [6]: -5%

Cc1cccc(Cc2ccccc2C(=O)c2ccccc2)c1C
growth inhibition [1]: 5.75% | growth inhibition [2]: -6.75% | growth inhibition [3]: -5.5% | growth inhibition [4]: -19.2% | growth inhibition [5]: 7.4% | growth inhibition [6]: -17.1%

CN(C)c1ccc(S(=O)(=O)c2ccc3nc(N)nc(N)c3c2)cc1
growth inhibition [1]: 29.2% | growth inhibition [2]: 16.2% | growth inhibition [3]: 5.45% | growth inhibition [4]: -26.5% | growth inhibition [5]: -5.9% | growth inhibition [6]: 3.85%

O=C(O)C(CSC(c1ccccc1)(c1ccccc1)c1ccccc1)NSc1ccccc1[N+](=O)[O-] (configuration not stated)
growth inhibition [1]: 96.2% (active) | growth inhibition [2]: 97.2% (active) | growth inhibition [3]: 97.7% (active) | growth inhibition [4]: 96.5% (active) | growth inhibition [5]: 95.6% (active) | growth inhibition [6]: 97.8% (active)

S=c1[nH]c(=S)c2[nH]cnc2[nH]1
growth inhibition [1]: -7.4% | growth inhibition [2]: -5.45% | growth inhibition [3]: -7.1% | growth inhibition [4]: -7.35% | growth inhibition [5]: -4.95% | growth inhibition [6]: -0.3%

C[N+]1(C)CCCC1
growth inhibition [1]: 24.5% | growth inhibition [2]: 5.5% | growth inhibition [3]: 24.2% | growth inhibition [4]: 7.6% | growth inhibition [5]: 35.5% | growth inhibition [6]: 16.1%

CC(C)(C)c1ccc(/C=N/NC(=O)c2cccnc2)cc1
growth inhibition [1]: 0.55% | growth inhibition [2]: 8.45% | growth inhibition [3]: 4.15% | growth inhibition [4]: 14.3% | growth inhibition [5]: 11.3% | growth inhibition [6]: 9.45%

CC1(C)CC(N(CCO)CCO)CC(C)(C)N1O
growth inhibition [1]: 4.05% | growth inhibition [2]: -2.8% | growth inhibition [3]: 11.4% | growth inhibition [4]: -1.95% | growth inhibition [5]: -7.2% | growth inhibition [6]: 5.35%

[S-]c1n[n+](-c2ccccc2)c(-c2ccc(Cl)cc2)s1
growth inhibition [1]: -2.05% | growth inhibition [2]: 5.8% | growth inhibition [3]: 7.75% | growth inhibition [4]: -3.65% | growth inhibition [5]: -4.85% | growth inhibition [6]: 0.45%

CCCC1=C(OC)C(=O)c2c(C)cc(Cl)nc2C1=O
growth inhibition [1]: 48.5% | growth inhibition [2]: 48.2% | growth inhibition [3]: 86.2% (active) | growth inhibition [4]: 78.8% (active) | growth inhibition [5]: 87.5% (active) | growth inhibition [6]: 38.9%

Cc1cccc(CNc2ncnc3[nH]ncc23)c1
growth inhibition [1]: -15% | growth inhibition [2]: -30.8% | growth inhibition [3]: -24.8% | growth inhibition [4]: -12.6% | growth inhibition [5]: -36.1% | growth inhibition [6]: 3.15%

CCOC(=O)C1C(C)=CC(=O)CC1C(C)C (configuration not stated)
growth inhibition [1]: 4.1% | growth inhibition [2]: -8.5% | growth inhibition [3]: 5.7% | growth inhibition [4]: -20.6% | growth inhibition [5]: -15.8% | growth inhibition [6]: 5.2%

CN(C)CCNC(=O)c1cnn(C)c1[N+](=O)[O-]
growth inhibition [1]: 26.4% | growth inhibition [2]: 8.75% | growth inhibition [3]: 17.3% | growth inhibition [4]: 13.2% | growth inhibition [5]: 0% | growth inhibition [6]: -59.1%

O=C(C[n+]1cccc(Br)c1)c1ccc(F)cc1
growth inhibition [1]: 16.1% | growth inhibition [2]: 19.9% | growth inhibition [3]: 9.6% | growth inhibition [4]: 21.4% | growth inhibition [5]: 3.35% | growth inhibition [6]: 10.2%

Clc1c(Cl)c(CBr)c(Cl)c(-c2c(Cl)c(Cl)c(Cl)c(CBr)c2Cl)c1Cl
growth inhibition [1]: 2.15% | growth inhibition [2]: -4.1% | growth inhibition [3]: -2.55% | growth inhibition [4]: -25.7% | growth inhibition [5]: 2.45% | growth inhibition [6]: -1.1%

CCOc1ccc(-n2c(O)c(N=Nc3ccccc3OC)c(=O)n(-c3ccc(OC)cc3)c2=S)cc1
growth inhibition [1]: 18.4% | growth inhibition [2]: -7.9% | growth inhibition [3]: -10.3% | growth inhibition [4]: -10.4% | growth inhibition [5]: -4.8% | growth inhibition [6]: 7.05%

COC(=O)c1c(C)oc(C)c1-c1ccc(OCc2ccccc2)c(OC)c1
growth inhibition [1]: 8.7% | growth inhibition [2]: -12.8% | growth inhibition [3]: -35.8% | growth inhibition [4]: 7.6% | growth inhibition [5]: 1.25% | growth inhibition [6]: 2.7%

C=C(C)COCc1ccc(C(C)(C)CC(C)(C)C)cc1
growth inhibition [1]: -14.6% | growth inhibition [2]: -10.3% | growth inhibition [3]: -9.85% | growth inhibition [4]: -23.5% | growth inhibition [5]: -15.4% | growth inhibition [6]: 1.55%

COc1ccc(NC(=O)CSc2nc(C)nc3c2sc(=S)n3-c2ccccc2)cc1
growth inhibition [1]: -16.7% | growth inhibition [2]: -4.85% | growth inhibition [3]: 2.95% | growth inhibition [4]: 2.65% | growth inhibition [5]: -3.5% | growth inhibition [6]: 4.45%

NC1(C(=O)OCc2ccccc2)CCCC1
growth inhibition [1]: 18.6% | growth inhibition [2]: -5.45% | growth inhibition [3]: -14.1% | growth inhibition [4]: 1.9% | growth inhibition [5]: -1.7% | growth inhibition [6]: 37.9%

O=[N+]([O-])c1ccc(N/N=C2/CC3=C2CCCCCCCCCC3)c([N+](=O)[O-])c1
growth inhibition [1]: -6.35% | growth inhibition [2]: -4.95% | growth inhibition [3]: 11% | growth inhibition [4]: -14.2% | growth inhibition [5]: -2.15% | growth inhibition [6]: -13.4%

COc1ccccc1CNCc1nc2ccccc2[nH]1
growth inhibition [1]: 4.8% | growth inhibition [2]: 2.6% | growth inhibition [3]: 6.9% | growth inhibition [4]: 13.2% | growth inhibition [5]: 0.55% | growth inhibition [6]: 36.6%

C1CCCN(/N=N/N2CCCCCC2)CC1
growth inhibition [1]: -1.5% | growth inhibition [2]: 0.4% | growth inhibition [3]: -1.7% | growth inhibition [4]: -19.1% | growth inhibition [5]: 10.8% | growth inhibition [6]: 6.65%

O=c1[nH]c2nc[nH]c(=O)c2[nH]1
growth inhibition [1]: 0.25% | growth inhibition [2]: -7.6% | growth inhibition [3]: 5.1% | growth inhibition [4]: -11.8% | growth inhibition [5]: -6.05% | growth inhibition [6]: 6.05%

O[C@H]1[C@H]2c3cc4c(cc3CN3CCC(C[C@@H]1O)[C@H]23)OCO4 (some centres not stated)
growth inhibition [1]: 3.05% | growth inhibition [2]: -6.5% | growth inhibition [3]: 9.65% | growth inhibition [4]: 20.3% | growth inhibition [5]: 3.4% | growth inhibition [6]: 9.3%

O=C1OC(c2ccccc2)=N/C1=C\c1cccc2ccccc12
growth inhibition [1]: -45.9% | growth inhibition [2]: -36.6% | growth inhibition [3]: -13.6% | growth inhibition [4]: 0.35% | growth inhibition [5]: -16.4% | growth inhibition [6]: -31.1%

O=C(N/N=C\c1cccc2c([N+](=O)[O-])cccc12)Nc1ccccc1
growth inhibition [1]: -30.6% | growth inhibition [2]: -0.45% | growth inhibition [3]: -21.9% | growth inhibition [4]: 2.6% | growth inhibition [5]: -16.6% | growth inhibition [6]: -31.6%

CC[C@H](O)[C@H](C)C=C1SCCCS1
growth inhibition [1]: -14.3% | growth inhibition [2]: -42.2% | growth inhibition [3]: 19.9% | growth inhibition [4]: 25.1% | growth inhibition [5]: -43.8% | growth inhibition [6]: -43.6%

CCCCNC(=O)/N=C/c1c(O)c2ccccc2oc1=O
growth inhibition [1]: 7.9% | growth inhibition [2]: -10.1% | growth inhibition [3]: -13.4% | growth inhibition [4]: -1.5% | growth inhibition [5]: -42.5% | growth inhibition [6]: -16.6%

Brc1cncc(Br)c1
growth inhibition [1]: 31.9% | growth inhibition [2]: -9.35% | growth inhibition [3]: -13.3% | growth inhibition [4]: -2.1% | growth inhibition [5]: -12.2% | growth inhibition [6]: 1.4%

CN(C)C=Nc1ccc2[nH]c3ccccc3c2c1
growth inhibition [1]: -25.4% | growth inhibition [2]: -13.1% | growth inhibition [3]: -16.2% | growth inhibition [4]: 14.3% | growth inhibition [5]: 22.9% | growth inhibition [6]: 21.4%

COc1c(O)ccc(/C=N/NC(=S)NCOCCOC(C)=O)c1OC
growth inhibition [1]: 0.85% | growth inhibition [2]: -3.8% | growth inhibition [3]: 1.7% | growth inhibition [4]: 21.9% | growth inhibition [5]: 9.95% | growth inhibition [6]: -10.6%

O=c1cc(NCc2c(Cl)cccc2[N+](=O)[O-])[nH]c(=O)[nH]1
growth inhibition [1]: -8.8% | growth inhibition [2]: 37.5% | growth inhibition [3]: 14.7% | growth inhibition [4]: -7.9% | growth inhibition [5]: 15% | growth inhibition [6]: -5.3%

S=C(SC1C=CCC1)N1CCOCC1 (configuration not stated)
growth inhibition [1]: 15.7% | growth inhibition [2]: -2.8% | growth inhibition [3]: 13.5% | growth inhibition [4]: -41.8% | growth inhibition [5]: 10.1% | growth inhibition [6]: -13.6%
